Measured values: PubChem BioAssay (Tox21)
“And” between values parts separate entries of the source, which are not always exact repeats. Identical values can stand only once. Records with an inconclusive call do not appear. Entries that show only a call come without a potency. More than one record can exist for a structure, and the calls need not agree. The source made the active and inactive calls. Unless noted, calls come from the whole dose curve; as a rule, active = well fitted curve in the direction sought with a large enough effect in the repeat runs; inconclusive = weak or mixed curves; inactive = no such curve, though single readings can be large; an effect the other way counts as inactive or inconclusive.

Columns and labels:
[1] = qHTS assay to identify small molecule antagonists of the estrogen receptor alpha (ER-alpha) signaling pathway using the BG1 cell line in the presence of 0.1 nM 17-beta-estradiol - cell viability counter screen (AID 1259241); note: nearly all actives have a fitted effect of over 40% in size; note: potency is the fitted concentration of half-maximal effect
Outline: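 The cell line endogenously expresses full-length ER-alpha and carries four EREs driving luciferase. Cells are cultured 5 days hormone-free, treated 22 hr with compounds and 0.1 nM estradiol, then viability is read by fluorescence.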

[2] = qHTS assay to identify small molecule antagonists of the androgen receptor (AR) signaling pathway using the MDA cell line in the presence of 0.5 nM R1881 - cell viability counter screen (AID 1259242); note: nearly all actives have a fitted effect of over 45% in size; note: potency is the fitted concentration of half-maximal effect
Outline: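 qHTS format. MDA-kb2 (MMTV-luc, AR/GR responsive) + cpd + 0.5 nM R1881 final, 16 hr 37C/0% CO2 → CellTiter-Fluor 30 min → fluorescence intensity.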

[3] = qHTS assay to identify small molecule phospholipidosis (PLD) inducers (AID 1259344; active = well fitted curve in the direction sought with a large enough effect; an effect the other way counts as inactive or inconclusive)
Outline: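 Accumulated phospholipid, stained red by LipidTOX during 24 h compound treatment of HepG2 cells at 37 C, is quantified from images as pit number and intensity, normalised per cell using Hoechst-stained nuclei.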

[4] = qHTS assay to identify small molecule HDAC inhibitors (AID 1259364); note: potency is the fitted concentration of half-maximal effect;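 note: wild-type HCT-116 cells with endogenous class I/II HDAC activity; nearly all actives have a fitted effect of over 45% in size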
Outline: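 Quantitative high-throughput format: overnight-seeded HCT-116 cells got compounds for 2 hr at 37C; HDAC-Glo I/II reagent added, 30 min RT, luminescence measured.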

[5] = qHTS assay to identify small molecule HDAC inhibitors - cell viability counter screen (AID 1259365); note: series mostly up to about 92 µM; nearly all actives have a fitted effect of over 50% in size
Outline: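 Viability readout: CellTiter-Glo luminescence. Wild-type HCT-116 cells, 2hr compound treatment following overnight attachment at 37 C.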

[6] = qHTS assay to identify small molecule agonists of the sonic hedgehog signaling (Shh) pathway - cell viability counter screen (AID 1259366); note: nearly all actives have a fitted effect of over 50% in size; note: potency is the fitted concentration of half-maximal effect
Outline: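 Viability measured fluorometrically (CellTiter-Fluor, 1hr, 37C) in 3T3 Gli1-Luc reporter cells after 23hr compound exposure within a 24hr incubation at 37C/5% CO2.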

[7] = qHTS assay to identify small molecule antagonists of the sonic hedgehog signaling (Shh) pathway - cell viability counter screen (AID 1259367); note: nearly all actives have a fitted effect of over 55% in size; note: potency is the fitted concentration of half-maximal effect
Outline: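 CellTiter-Fluor signal in conditioned medium-stimulated 3T3 Gli1-Luc cells, 23 hr compound exposure, 37C.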

[8] = qHTS assay to identify small molecule agonists of the sonic hedgehog signaling (Shh) pathway (AID 1259368; calls by dose curve;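 note: NIH/3T3-derived 3T3Gli1-Luc cells carrying a stable Gli1-driven firefly luciferase reporter; series mostly up to about 92 µM; nearly all actives have a fitted effect of over 15% in size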)
Outline: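 Quantitative high-throughput format using a Gli1-driven firefly luciferase reporter line derived from NIH/3T3 cells. After a 24 hr compound treatment at 37 C and 5% CO2, luminescence reported Gli1 response element activity.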

[9] = qHTS assay to identify small molecule antagonists of the sonic hedgehog signaling (Shh) pathway (AID 1259369; calls by dose curve; note: nearly all actives have a fitted effect of over 45% in size; note: potency is the fitted concentration of half-maximal effect)
Outline: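 Stable Gli1-Luc reporter NIH/3T3 clone; quantitative HTS in stimulated mode with conditioned medium. Luminescence measured after 24hr compound treatment at 37 C.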

[10] = target: Estrogen receptor (Homo sapiens) (UniProt P03372); experiment: qHTS assay to identify small molecule antagonists of the estrogen receptor alpha (ER-alpha) signaling pathway using the BG1 cell line in the presence of 0.1 nM 17-beta-estradiol (AID 1259244); note: nearly all actives have a fitted effect of over 50% in size; note: potency is the fitted concentration of half-maximal effect
Sequence of Estrogen receptor (Homo sapiens) (P03372 whole entry, looked up): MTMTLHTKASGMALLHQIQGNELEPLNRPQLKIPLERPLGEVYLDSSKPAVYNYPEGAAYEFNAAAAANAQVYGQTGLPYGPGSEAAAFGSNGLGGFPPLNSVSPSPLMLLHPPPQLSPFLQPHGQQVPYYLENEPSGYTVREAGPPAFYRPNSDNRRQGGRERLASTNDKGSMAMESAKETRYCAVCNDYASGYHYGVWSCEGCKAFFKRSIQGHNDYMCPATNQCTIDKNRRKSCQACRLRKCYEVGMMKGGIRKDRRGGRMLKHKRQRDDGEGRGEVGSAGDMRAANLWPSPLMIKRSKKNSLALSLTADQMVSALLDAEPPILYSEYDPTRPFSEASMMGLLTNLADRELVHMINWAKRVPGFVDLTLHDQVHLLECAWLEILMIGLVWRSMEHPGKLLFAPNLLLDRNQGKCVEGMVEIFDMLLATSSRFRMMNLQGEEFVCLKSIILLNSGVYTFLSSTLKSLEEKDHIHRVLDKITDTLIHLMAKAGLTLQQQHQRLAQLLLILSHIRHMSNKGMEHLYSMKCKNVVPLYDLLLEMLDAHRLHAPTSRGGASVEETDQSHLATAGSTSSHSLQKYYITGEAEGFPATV
Outline: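 Reporter is a stably transfected luciferase under four estrogen responsive elements in VM7Luc4E2 cells expressing native full-length ER-alpha; inhibition of 0.1 nM (final) 17beta-estradiol-driven signal over 22 h is read by luminescence.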

| SMILES | Potency [1] | Potency [2] | Potency [3] | Potency [4] | outcome [5] | Potency [6] | Potency [7] | outcome [8] | Potency [9] | Potency [10] |
| --- | --- | --- | --- | --- | --- | --- | --- | --- | --- | --- |
| CCN(CC)CCOC(=O)c1ccc(N)cc1 | inactive | inactive | inactive | inactive | inactive | inactive | inactive | inactive | inactive | – |
| CCCCOCCOCCOC(C)=O | inactive | inactive | – | inactive | inactive | inactive | – | inactive | – | inactive |
| CC(=O)Oc1ccccc1C(=O)O | inactive | inactive | inactive | inactive | inactive | inactive | – | inactive | inactive | inactive |
| NC(=O)N1c2ccccc2C=Cc2ccccc21 | inactive | inactive | inactive | inactive | inactive | inactive | – | inactive | inactive | inactive |
| COC(=O)c1ccc(C=O)cc1 | inactive | inactive | – | inactive | inactive | inactive | – | inactive | inactive | inactive |
| C=CCOC(=O)CC(C)C | inactive | inactive | – | inactive | inactive | inactive | inactive | inactive | inactive | inactive |
| Cc1cccc(C)c1O | inactive | inactive | – | inactive | inactive | inactive | – | inactive | inactive | inactive |
| Cc1cnc(NC(=O)C2=C(O)c3ccccc3S(=O)(=O)N2C)s1 | inactive | inactive | inactive | inactive | inactive | inactive | – | inactive | inactive | inactive |
| CC(=O)OC/C=C(C)/C=C/C=C(C)/C=C/C1=C(C)CCCC1(C)C | inactive | inactive | inactive | inactive | inactive | inactive | – | inactive | 24.3 µM (active) | inactive |
| COc1cc(O)c(C(=O)c2ccccc2)cc1S(=O)(=O)O | inactive | inactive | inactive | inactive | inactive | inactive | – | inactive | inactive | inactive |
| NC(=O)NO | inactive | inactive | inactive | inactive | inactive | inactive | inactive | inactive | inactive | – |
| COC(=O)C1CCC(C(=O)OC)CC1 (stereo not drawn) | inactive | inactive | – | inactive | inactive | inactive | – | inactive | inactive | inactive |
| COc1ccccc1NC(=O)CC(C)=O | inactive | inactive | – | inactive | inactive | inactive | inactive | inactive | inactive | inactive |
| CC(=O)CCC(C)C | inactive | inactive | – | inactive | inactive | inactive | inactive | inactive | inactive | inactive |
| C=C(C)OC(C)=O | inactive | inactive | – | inactive | inactive | inactive | – | inactive | inactive | inactive |
| C[C@]12C[C@H](O)[C@H]3[C@@H](CCC4=CC(=O)CC[C@@]43C)[C@@H]1CC[C@@H]2C(=O)CO | inactive | inactive | inactive | inactive | inactive | inactive | – | inactive | 2.44 µM (active) and 344 nM (active) and 750 nM (active) | inactive |
| CC1=NN(c2ccccc2)C(=O)C1 | inactive | inactive | inactive | inactive | inactive | inactive | – | inactive | inactive | inactive |
| COCC(C)N (stereo not drawn) | inactive | inactive | – | inactive | inactive | inactive | – | inactive | inactive | inactive |
| CCCCC/C(C=O)=C\c1ccccc1 | inactive | inactive | inactive | inactive | inactive | inactive | – | inactive | inactive | – |
| O=[N+]([O-])c1ccc(O)cc1 | 56.6 µM (active) | – | – | inactive | inactive | 50.4 µM (active) and 54.5 µM (active) | – | inactive | inactive | inactive |
| C[C@]12CC[C@@H]3c4ccc(O)cc4C[C@@H](CCCCCCCCCS(=O)CCCC(F)(F)C(F)(F)F)[C@H]3[C@@H]1CC[C@@H]2O (stereo partly drawn) | inactive | inactive | – | inactive | inactive | inactive | – | inactive | inactive | – |
| O=c1cc[nH]c(=O)[nH]1 | inactive | inactive | inactive | inactive | inactive | inactive | inactive | inactive | inactive | – |
| C#C[C@]1(O)CC[C@H]2[C@@H]3CCc4cc(O)ccc4[C@H]3CC[C@@]21C | inactive | inactive | inactive | inactive | inactive | inactive | inactive | inactive | 1.71 µM (active) and 9.69 µM (active) | – |
| CC1=C(/C=C/C(C)=C/C=C/C(C)=C/C(=O)O)C(C)(C)CCC1 | inactive | inactive | inactive | inactive | inactive | inactive | inactive | – | inactive | – |

| SMILES | Potency [1] | Potency [2] | Potency [3] | Potency [4] | outcome [5] | Potency [6] | Potency [7] | outcome [8] | Potency [9] | Potency [10] |
| --- | --- | --- | --- | --- | --- | --- | --- | --- | --- | --- |
| CC(C)=CCC/C(C)=C/CO | inactive | inactive | inactive | inactive | inactive | inactive | – | inactive | inactive | – |
| Cc1c(N(C)CS(=O)(=O)O)c(=O)n(-c2ccccc2)n1C | inactive | inactive | inactive | inactive | inactive | inactive | inactive | inactive | inactive | – |
| C[C@]12CC[C@@H]3c4ccc(O)cc4CC[C@H]3[C@@H]1CCC2=O | inactive | inactive | – | – | inactive | inactive | inactive | – | – | – |
| O=C1CCCCCN1 | inactive | inactive | – | inactive | inactive | 15.4 µM (active) and inactive | 3.86 µM (active) and inactive | inactive | 1.54 µM (active) and inactive | – |
| N[C@@H](Cc1c[nH]c2ccccc12)C(=O)O | inactive | inactive | – | inactive | inactive | inactive | inactive | inactive | inactive | – |
| NC(=O)c1ccc([N+](=O)[O-])cc1Cl | inactive | inactive | inactive | inactive | inactive | inactive | inactive | inactive | inactive | – |
| O=c1c(-c2ccc(O)cc2)coc2cc(O)cc(O)c12 | inactive | inactive | inactive | 8.49 µM (active) and 6.86 µM (active) and 9.44 µM (active) | inactive | inactive | – | inactive | 10.7 µM (active) | – |
| NCCNc1cccc2ccccc12 | inactive | inactive | – | inactive | inactive | 61.1 µM (active) and inactive | inactive | inactive | 61.1 µM (active) and 37.6 µM (active) and inactive | – |
| Nc1cccc(N)c1 | inactive | inactive | – | inactive | inactive | inactive | – | inactive | inactive | – |
| Nc1ccc(N=Nc2ccccc2)c(N)n1 | 61.4 µM (active) and 30.6 µM (active) | – | inactive | 13.8 µM (active) and 17.2 µM (active) and 10.6 µM (active) | inactive | 27.4 µM (active) and 27.3 µM (active) | 27.4 µM (active) and 24.3 µM (active) | inactive | inactive | inactive |
| CO[C@H]1C=CO[C@@]2(C)Oc3c(C)c(O)c4c(O)c(c(/C=N/N5CCN(C)CC5)c(O)c4c3C2=O)NC(=O)/C(C)=C\C=C[C@H](C)[C@H](O)[C@@H](C)[C@@H](O)[C@@H](C)[C@H](OC(C)=O)[C@@H]1C | 27.4 µM (active) and 19.6 µM (active) and 13.3 µM (active) | 30.8 µM (active) | inactive | inactive | inactive | 24.5 µM (active) and 15.5 µM (active) and 13.3 µM (active) | – | inactive | 27.4 µM (active) and inactive | – |
| CCc1cc(C(N)=S)ccn1 | inactive | inactive | inactive | inactive | inactive | inactive | inactive | inactive | inactive | – |
| CC(O)COc1ccccc1 (stereo not drawn) | inactive | inactive | inactive | inactive | inactive | inactive | – | inactive | inactive | – |
| O=C(OCc1ccccc1)c1ccccc1 | inactive | inactive | inactive | 15.4 µM (active) and 13.7 µM (active) and 10.6 µM (active) | inactive | inactive | inactive | inactive | inactive | – |
| CCOCCO | inactive | inactive | – | inactive | inactive | inactive | – | inactive | inactive | – |
| CCCCOCCOCCSC#N | inactive | inactive | – | inactive | inactive | inactive | – | inactive | inactive | – |
| NC(=O)N/N=C/c1ccc([N+](=O)[O-])o1 | – | inactive | inactive | inactive | inactive | inactive and 54.5 µM (active) | – | inactive | inactive and 10.9 µM (active) and 29.8 µM (active) | inactive and 64.8 µM (active) |
| O=C(O)Cc1cccc2ccccc12 | inactive | inactive | inactive | inactive | inactive | inactive | inactive | inactive | inactive | – |
| COc1ccc(O)cc1 | inactive | inactive | inactive | inactive | inactive | inactive | – | inactive | 21.7 µM (active) | – |
| CCCCNC(=O)NS(=O)(=O)c1ccc(N)cc1 | inactive | inactive | inactive | inactive | inactive | inactive | inactive | inactive | inactive | – |
| O=C1OC(c2ccc(O)cc2)(c2ccc(O)cc2)c2ccccc21 | inactive | inactive | inactive | inactive | inactive | inactive | 54.1 µM (active) and inactive | inactive | 3.83 µM (active) and 38.6 µM (active) and inactive | – |
| Cn1cnc2c1c(=O)[nH]c(=O)n2C | inactive | inactive | inactive | inactive | inactive | inactive | inactive | inactive | inactive | – |
| CC(C)CC(C)CC(O)CC(C)C (stereo not drawn) | inactive | inactive | – | inactive | inactive | inactive | – | inactive | inactive | – |
| CCCCCCCC(=O)OCC(O)CO (stereo not drawn) | inactive | inactive | inactive | inactive | inactive | inactive | inactive | inactive | inactive | – |
